Assay outcomes as filed in PubChem.
Cycloheximide cs: Cycloheximide Counterscreen for Small Molecule Inhibitors of Shiga Toxin | cell reporter, cycloheximide protein synthesis inhibition counterscreen | max response, % | 12% of 300,000 active | AID 2314, 2010; in the data active = max response mostly above about 13%, no sharp cut-off; inactive = mostly below about 14%; note: read at 38.3 µM for the half of the compounds with a filed dose; 0% is about no effect
Pf growth 48h: Primary qHTS for delayed death inhibitors of the malarial parasite plastid, 48 hour incubation | P. falciparum luciferase growth in erythrocytes, 48 h | Potency, µM (highest dose often 28.7 µM), for inactives: at the highest dose activity change, negative = inhibition, usual class: inhibitors | 5.9% of 310,000 active; note: potency is the fitted concentration of half-maximal effect; % is set by controls: 0 for no effect and ±100 for the full control effect
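Read-out is firefly luciferase luminescence from an integrated reporter in P. falciparum, so falling signal marks reduced parasite growth. Infected erythrocytes were at 2% hematocrit and 0.1% parasitemia (final) in Albumax-supplemented RPMI 1640.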
Pf growth 96h: Primary qHTS for delayed death inhibitors of the malarial parasite plastid, 96 hour incubation. 6.9% of 320,000 active. Potency, µM (highest dose often 28.7 µM), for the others: top-dose activity change, negative = inhibition, actives largely listed as inhibitors. P. falciparum luciferase reporter growth, 96 h; note: potency is the fitted concentration of half-maximal effect; % is set by controls: 0 for no effect and ±100 for the full control effect
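Plates of compound plus infected erythrocytes (2% hematocrit, 0.05% parasitemia final) incubate 96 hours, 37 C, 5% CO2. Detection reagent added; reduced luminescence from the parasites' luciferase reporter flags inhibition.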
SARS PLpro yeast: qHTS of Yeast-based Assay for SARS-CoV PLP. S. cerevisiae expressing SARS-CoV PLpro, growth rescue. Potency, µM (series often up to 32.9 µM), for inactives: at the top dose activity, positive = growth rescue, actives largely listed as activators. 0.19% of 330,000 active; calls by dose curve; note: potency is the fitted concentration of half-maximal effect; 0% is about no effect; nearly all actives have a fitted effect of over 55% in size
NS1 function inh: qHTS Assay for Inhibitors of Influenza NS1 Protein Function. Potency, µM (doses to about 46.1 µM), for the others: at the highest dose activity, positive = more growth. 0.4% of 270,000 active. AID 2326, 2010; calls by dose curve; note: potency is the fitted concentration of half-maximal effect; actives are rising curves; nearly all actives have a fitted effect of over 50% in size
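Growth recovery, yeast-based: influenza A NS1 expressed in S. cerevisiae causes slow growth, and suppressors are detected by OD600. The parent strain without NS1 is used as positive control.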
Shiga toxin inh: A qHTS for Small Molecule Inhibitors of Shiga Toxin. Vero cells, Shiga toxin protein synthesis inhibition reporter. 9.2% of 290,000 active. inhibition, % at 38.7 µM; in the data active = inhibition mostly above about 28%, no sharp cut-off; inactive = mostly below about 43%; note: 0% is about no effect
Starred values were filed as active, the others as inactive; ? = inconclusive; · = no result given. This is a sample that favours compounds with a hit; in the whole collection about 21% have one here. Unless noted, calls come from the whole dose curve; as a rule, active = well fitted inhibition curve with a large enough effect; inconclusive = small, poorly fitted or top-dose-only effect, or another doubt; inactive = no such curve, though single readings can be large or run the other way.

SMILES | Cycloheximide cs | Pf growth 48h | Pf growth 96h | SARS PLpro yeast | NS1 function inh | Shiga toxin inh
O=[N+]([O-])c1cccnc1Sc1ccc(Cl)cc1 | -7 | · | 10% | -2% | 3% | 24
Cc1[nH]c2ccccc2c1C(=O)CN1CCN(c2ccc(Cl)cc2)CC1 | -5 | ? | ? | 0% | -2% | -10
CC(=O)c1cc(C(C)=O)c(C)nc1C | 15 | 5% | 1.9µM* | -4% | · | -9
Cc1ccccc1-n1c(SCC(=O)O)nc2sc3c(c2c1=O)CCCC3 | -9 | 6% | ? | 2% | 8% | 2
CCOc1ccc(S(=O)(=O)Nc2nc3ccccc3nc2Cl)cc1 | 1 | 24% | 25% | -6% | -39% | 1
CC(C)NC(=O)c1ccc(-c2ccccc2C(F)(F)F)o1 | 44* | 22% | 10% | -2% | 2% | 93*
CC(OC(=O)c1cc2ccccc2cc1O)C(=O)Nc1ccc(S(N)(=O)=O)cc1 (stereo not given) | -1 | 0% | 20% | 0% | 1% | -9
O=C(O)CC(Cc1ccc(Cl)cc1)C(=O)NCc1ccccc1 (stereo not given) | -1 | 13% | ? | -12% | 6% | -11
Cc1onc(-c2c(Cl)cccc2Cl)c1C(=O)ONC(=O)c1ccccc1 | -1 | 174% | -6% | -1% | 2% | -10
Cc1ccccc1-c1noc(-c2ccccc2C(=O)N2CCCC2)n1 | 12 | 4% | -16% | -13% | -56% | 2
C#CCOCCOCCOCCNc1nc(N2CCN(C(=O)CCCCCCCCCCNC(=O)Cn3cc(CCCCCN)nn3)CC2)nc(N2CCN(C(=O)CCCCCCCCCCNC(=O)[C@@H](CCC(=O)O)n3cc(CCCCCN)nn3)CC2)n1 | · | 13µM* | ? | 12% | · | ·
CC(=O)c1c(C)[nH]c(C(=O)Nc2cccc(C)n2)c1C | 30* | 128% | 249% | -2% | -12% | 59*
OCCCNc1ccccc1 | · | -5% | 5% | · | · | ·
N#Cc1c(N)nc(SCc2ccccc2)c(C#N)c1-c1ccco1 | 15* | ? | 39% | 3% | -41% | 6
COc1ccc(CCNC2CC(=O)N(CCc3ccc(OC)c(OC)c3)C2=O)cc1 (stereo not given) | -2 | · | 4.7µM* | -4% | -1% | -5
Cc1ccc(NC(=O)Cn2c(=S)[nH]c3ccccc32)cc1 | 22* | 20% | ? | 2% | · | 42
COCCOC(=O)C1=C(C)NC(C)=C(C(=O)OCCOC)C1/C=C/c1ccccc1OC | -1 | ? | 9.3µM* | 0% | 0% | -9
COc1cc2[nH]c(=S)nc(NCc3ccccc3)c2cc1OC | 12 | -19% | 0.52µM* | -1% | -2% | -4
CC(C)NC(=O)c1ccc(-c2ccc(Cl)c(C(F)(F)F)c2)o1 | -4 | · | 3.3µM* | -9% | 6% | -9
COc1cc(NC(=O)C2CCN(S(=O)(=O)c3cnc[nH]3)CC2)cc(OC)c1OC | -6 | · | 0% | 22% | -16% | -8
Cc1cc(C)nc(Nc2cccc(C(F)(F)F)c2)n1 | 2 | 4% | -29% | -1% | -10% | 15
Cn1c(-c2ccccc2)cnc1NCc1cc2c(cc1[N+](=O)[O-])OCO2 | 53* | -1% | ? | 2% | 25% | 60*
CC(C)(C)OC(=O)C[C@H]1C/C=C\C[C@@H](CC(=O)N(CCO)Cc2ccccc2)C(=O)NC[C@@H](c2ccccc2)OC1=O | · | · | · | 1% | · | ·
CC(C)(C)OC(=O)NCCCCCNC(=O)c1[nH]cnc1C(=O)Nc1cccc(Cl)c1 | · | ? | ? | 0% | · | ·
Cc1ccc(-c2csc3nc(SCC(=O)N(C)C)n(Cc4ccccc4)c(=O)c23)cc1 | -1 | 13µM* | ? | 17% | ? | 11
SMILES | Cycloheximide cs | Pf growth 48h | Pf growth 96h | SARS PLpro yeast | NS1 function inh | Shiga toxin inh
NCc1ccccc1Sc1ccccc1CO | · | -19% | -27% | · | · | ·
O=C(CSc1c[nH]c2ccccc12)N1CCOCC1 | -2 | 30% | 37% | -4% | 3% | 20
Cc1nc(SCc2ccccc2F)c2oc3ccccc3c2n1 | 9 | ? | 8.3µM* | 1% | -1% | 7
N=c1ccn(Cc2ccc(Cl)c(Cl)c2)cc1 | 12 | 0.59µM* | -33% | -3% | -11% | -5
O=C(CC(=O)N/N=C/c1c(F)cccc1Cl)NCCc1ccccc1 | -3 | 2% | ? | -6% | -1% | -6
Cc1ccc(NC(=O)CSc2nnc(-c3ccco3)o2)cc1 | -2 | 40% | 28% | 0% | · | -6
